Laboratory results: PubChem BioAssay AID623908 (Johns Hopkins Ion Channel Center, 2012)
Screen size: about 2,500 compounds; about 1,500 (60%) were called active.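 Rule for the calls: active = duplicate-averaged ratio beyond 3 SD from buffer wells, up or down, though filed actives are nearly all decreases; inactive = the rest.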 The set was probably picked from earlier hits. Not all results are given here.

Assay: membrane potential response in parental HEK293 cells, counter-screen for CHT activator project, cell-based, membrane potential dye (AID 623908)
Details: parental HEK293, membrane potential dye fluorescence (FDSS); at 10 µM; measured after EC20 choline addition
With `CC[N+](CC)(CC)CCCCCCCCCC[N+](CC)(CC)CC` the ratio readout change was -41.6 (active). In the case of `CCN1CCN(c2ccc([N+](=O)[O-])cc2C#N)CC1`, the ratio readout change is reported as -38.3 (active). With `CCCCCn1c(=O)c(C(=O)Nc2c(C)n(C)n(-c3ccccc3)c2=O)c(O)c2ccccc21` the ratio readout change was “inactive”. With `Cc1nc2ccc(N3CCN(C)CC3)cc2nc1C` the ratio readout change was -22.9 (active). In the case of `CN1CCN(c2cc(N3CCNCC3)ccc2[N+](=O)[O-])CC1`, the ratio readout change is reported as -81.4 (active). With `CCOc1ccc(-c2cc(C)[n+](CCN(CC)CC)c(-c3ccc(OCC)cc3)c2)cc1` the ratio readout change was “inactive”.
